Consider 13 molecules from PMC12136788.

Whole data set: some 24,000 sequences, median “enrichment r” near 0.99, cut for the highest 2% near 3.7. This excerpt belongs to a sample that is enriched for the highest values.

First the molecules themselves.
T1: UNK ZnF1-3 (human, UniProt Q9C0B0 31-174)
T1 sequence: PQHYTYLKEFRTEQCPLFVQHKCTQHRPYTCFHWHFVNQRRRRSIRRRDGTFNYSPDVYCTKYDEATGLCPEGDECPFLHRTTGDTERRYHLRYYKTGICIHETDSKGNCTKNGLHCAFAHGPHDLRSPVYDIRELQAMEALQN

B1: chr6:38652254:38652255:-_ENSG00000124767_ENST00000373365|hu_hu|hu_hu_hu_mus_False|58_98 (ssRNA)
RNA: GGGAGUUCUACAGUCCGACGAUCCGAGAACUUCAUAAUGGGAAAAUCAAGCUUCUGCAGGAGGGUCAGUCCAAGAACUCUAGUAUAAAAAUCCAGGGACUUCUUAGGAUCCUUAAUUCUUAGCAUCGUUUGCUGCAGUAGAAACAACAGAGGAUUGAGCAUCA
B2: chr15:37385894:37385895:-_ENSG00000134138_ENST00000382766|hu_mus|motif|central (ssRNA)
RNA: GGGAGUUCUACAGUCCGACGAUCGCUUCCAUCUCUCUCAUCAAUCACGAGGUCAAUGGGCAUUUUUCCCUUCAAACAGCGGAUGUACCGGUGGCAGAAGUUAUCACAUAGUUCGUGGACCUUUUCUAACUCCAGAAGAUGAAACAACAGAGGAUUGAGCAUCA
B3: chr8:29959424:29959425:+_ENSG00000104660_ENST00000321250|hu_hu|FALSE|FALSE (ssRNA)
RNA: GGGAGUUCUACAGUCCGACGAUCGAAGGGCACAUCCAAGCAUCAAAAACAUCAGUCCGAUUGCUCCUCCAAAGGACAAACUAAUCAAAGCUUUGAUGCCUGCCAUGGCGGUGACGUCGCUCCUGGCUCCACGACCCGAGGCGGCAACAGAGGAUUGAGCAUCA
B4: chr13:13598695:13598696:+_ENSMUSG00000005397_ENSMUST00000005532|mus_hu|FALSE|FALSE (ssRNA)
RNA: GGGAGUUCUACAGUCCGACGAUCCACCAAGUCAGUCUCAAAGAGCACCCGGCGCUGCGUGCCGUCCAGCUUCGCCACUUCUAUUCGAUCCAGGUUAGAGUCUGUCCAGAAGAUGUUGCGGCCAAGGUGAUCAACAGCGAUACCCAACAGAGGAUUGAGCAUCA
B5: chrX:73036348:73036349:-_ENSMUSG00000016382_ENSMUST00000114059|mus_mus|FALSE|FALSE (ssRNA)
RNA: GGGAGUUCUACAGUCCGACGAUCUGCGUACUUGGCGUUAUUGUGCUUGUCAUCUUCUGUUAGAUUCCCACUCUUCACAAGGUCAUAGUUAAUGCAGCCUGGUUGGAUGGCGUCAAUUAAAUCCACAACCGCCAAACUGGAGCUCAACAGAGGAUUGAGCAUCA
B6: 70939002_70942968_1374_3pUTR_ENSMUSG00000034761_ENSMUST00000110570|mouse|control|control (ssRNA)
RNA: GGGAGUUCUACAGUCCGACGAUCGCUCCGCUCUGGAAUUCCUGUUUGUUGAUCUAAUGGUAUGACGAAUGAUUGCGUGGGGCUCCAAGUCGUCCUCAUCGCCCUCACUGUAGGGAGCAUGGUUGUCCGGAUUGCUCACCUUGUCAACAGAGGAUUGAGCAUCA
B7: chr8:133807003:133807004:+_ENSG00000129292_ENST00000220847|hu_mus|FALSE|FALSE (ssRNA)
RNA: GGGAGUUCUACAGUCCGACGAUCUUUGUUAAUUGCUUCAAUCUUGGCAGGGUAAUAGCGACAGUCUGUCCAACGAGCCAGUACUUCUUCUCCAGCUUUAAAAUCAAAGAGCUCUUCCUCAUCCUUUAGCCCUUCUUUCCUUAGCAACAGAGGAUUGAGCAUCA
B8: chrX:35959125:35959126:+_ENSMUSG00000000355_ENSMUST00000000365|mus_mus|FALSE|FALSE (ssRNA)
RNA: GGGAGUUCUACAGUCCGACGAUCAUUUGCUCCACUGAGUACAAAUUUGAUGGCUCCUUUAUCAACCUGCUGAUGUGGCAAGAUAAAAGGAUAUUUAUGAAGUAAUCUUAAAGUUGGAUAAAAAGGCCCUUCUCUUUGUCUAAACAACAGAGGAUUGAGCAUCA
B9: chr9:37357388:37357389:+_ENSG00000147905_ENST00000336755|hu_hu|FALSE|FALSE (ssRNA)
RNA: GGGAGUUCUACAGUCCGACGAUCUUGGACACAGAGAAUUGAGAUCUCCAUGGAUAUUCAGUAACUCUAGGAAUGGCUGAAAUUAAAAAAACAAAACCAAAAACUCACUUUAUUUAAUCAUAGAUAAUAAACACAGUGCCAGAACAACAGAGGAUUGAGCAUCA
B10: chr2:49628351:49628352:+_ENSMUSG00000026764_ENSMUST00000028102|mus_hu|FALSE|FALSE (ssRNA)
RNA: GGGAGUUCUACAGUCCGACGAUCACCGCAAAUAAUGGUAGAGCAGGUAUAUUGGGCUGGCACUGAUAACAAAAUUAAAGAAUGAAAAAAAUUUAAACAAAUGCAAAAUUGCCAUCUUCACAAAAUAAAUACUUCAAUAGAAUUCAACAGAGGAUUGAGCAUCA
B11: chr2:49628383:49628384:+_ENSMUSG00000026764_ENSMUST00000028102|mus_hu|FALSE|FALSE (ssRNA)
RNA: GGGAGUUCUACAGUCCGACGAUCAUAAGCUUUGCAAAACCUGCCCCACAAGGACCCUUUUAUCAGACCGCAAAUAAUGGUAGAGCAGGUAUAUUGGGCUGGCACUGAUAACAAAAUUAAAGAAUGAAAAAAAUUUAAACAAAUCAACAGAGGAUUGAGCAUCA
B12: chr2:5814250:5814251:-_ENSMUSG00000025816_ENSMUST00000102981|mus_hu|mus_mus_mus_hu_True|68_108 (ssRNA)
RNA: GGGAGUUCUACAGUCCGACGAUCUUCCUUUCAGGCUUCUGAAUUUCUGGUAGAACUGCACAGAAUGGUUUAAUAACUUCUAAAAAUUUGAUGCCCAUGGCUGCUGCUGGGGAGGCCCAGGGGGAAACCGCGGCCUCGGCGCUGCAACAGAGGAUUGAGCAUCA
B13: 49527313_49535755_592_CDS_ENSMUSG00000026764_ENSMUST00000028102|mouse|control|control (ssRNA)
RNA: GGGAGUUCUACAGUCCGACGAUCCAUGGUAUGAGUUUUUCCUGAUGAAGUCUGCCCAUAUGCAAAAAUUGUUCCAUUAUAACCCUCAAGGACAUCUUUGACAAUCUGCUUUGCACAGGCAUUGUAGACCUGCUCCUGGGUUGUCAACAGAGGAUUGAGCAUCA

The assay addresses T1, UNK ZnF1-3. The assay can be described thus: nsRBNS (natural sequence RNA bind-n-seq); RBNS binding buffer (assumed for nsRBNS): 25 mM Tris pH 7.5, 150 mM KCl, 3 mM MgCl2, 0.01% Triton X-100, 500 ug/ml BSA, 20 U/ml SUPERase-In, 4 C; UNK is unkempt and MSI1 is Musashi-1; names of the RNAs are library labels; protein concentration not given here; high values mean tight binding.
In the case of B1, the binding signal was 1.47 enrichment R. As to B2, the binding signal came out at 0.878 enrichment R. The result for B3 reads 1.29 enrichment R; that for B4, 1.36 enrichment R. In turn, B5 registered a binding signal of 0.875 enrichment R. The result for B6 reads 0.565 enrichment R; that for B7, 0.906 enrichment R; that for B8, 0.981 enrichment R.

For the molecule B9, the binding signal amounted to 1.15 enrichment R. The molecule B10 registered a binding signal of 4.72 enrichment R. For the molecule B11, the binding signal worked out at 10 enrichment R.

For the molecule B12, the binding signal amounted to 1.48 enrichment R. The result for B13 reads 0.621 enrichment R.
